# D2 ag-1 – agonists of human D2 dopamine receptor; P14416; HEK293 T-REx D2 cells, calcium flux agonist mode; activation, % at 2 µM; hit rate 0.53% among 340,000; AID 485358;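 active = activation over 3 SD above normal in the single-dose calcium agonist read, cut at about 30% in these data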; also: 0% is about no effect
# Target sequence (P14416 whole entry, looked up): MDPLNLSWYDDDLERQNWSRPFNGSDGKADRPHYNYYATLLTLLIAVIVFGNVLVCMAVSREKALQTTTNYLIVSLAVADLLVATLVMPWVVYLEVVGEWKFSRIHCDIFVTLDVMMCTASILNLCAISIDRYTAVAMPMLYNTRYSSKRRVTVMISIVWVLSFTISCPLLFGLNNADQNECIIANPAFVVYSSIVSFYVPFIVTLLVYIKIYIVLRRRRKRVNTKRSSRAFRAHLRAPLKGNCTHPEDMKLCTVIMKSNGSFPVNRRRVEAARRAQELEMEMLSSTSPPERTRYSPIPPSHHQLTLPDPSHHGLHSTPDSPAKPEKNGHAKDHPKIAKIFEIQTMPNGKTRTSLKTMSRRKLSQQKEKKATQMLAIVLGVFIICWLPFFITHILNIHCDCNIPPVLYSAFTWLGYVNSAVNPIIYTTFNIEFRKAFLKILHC
#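 Tetracycline-induced HEK293 Trex cells with D2 receptor force-coupled to calcium signaling, plated overnight at 30 C and loaded with no-wash calcium dye. Calcium flux read kinetically for 180 s after compound addition; responses flag agonists.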
# D2 PAM-1 – potentiates the human D2 dopamine receptor allosterically; hit rate 0.23% among 360,000; potentiation, % (no concentration beside the values); DiscoveRx D2 beta-arrestin cells, luminescence, 90 min; 100% = 57 uM dopamine signal; P14416; in the data active = potentiation above about 50%; inconclusive = mostly about 30% to 49%
#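 D2 cells co-treated with compound plus 50 nM dopamine (EC20) for 90 min at 37 deg C to detect potentiation. Beta-arrestin recruitment was read as enzyme-fragment luminescence after 1 h at ambient temperature. Full response was set by 57 uM dopamine.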
# D2 antag – D2 dopamine receptor (human) antagonism; P14416; HEK293 TREx D2 cells, calcium flux, dopamine EC80; inhibition, % at 10 µM; hit rate 2% among 340,000; AID 485344; in the data active = inhibition above about 30%; inactive = below that, where a call was filed; also: 0% is about no effect
#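 Dopamine at EC80 is the agonist stimulus; test compounds precede it by 180 s. Calcium flux read kinetically in a force-coupled, inducible HEK293 T-REx D2 cell line.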
# D2 PAM-2 – positively modulates the human D2 dopamine receptor allosterically; hit rate 0.34% among 340,000; P14416; HEK293 T-REx D2, calcium flux, EC20 dopamine potentiation; potentiation, % at 10 µM;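 active = potentiation over 3 SD above the plate norm, cut at about 30% in these data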; also: 0% is about no effect
#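 Primary screen. Calcium kinetics in induced HEK293 T-REx D2 cells: compound pre-addition 180 s, EC20 dopamine, 180 s more.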
# D2 ag-2 – human D2 receptor agonism in beta-arrestin assay; P14416; DiscoveRx PathHunter D2 beta-arrestin, luminescence, 90 min; 100% = 57 uM dopamine signal; activation, % (no concentration beside the values); hit rate 0.084% among 360,000; AID 624465; in the data active = activation above about 40%; inconclusive = between about 15% and that limit
#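 DiscoveRx PathHunter D2 beta-arrestin cells (2,100/well) attached overnight, then compound-stimulated 90 min at 37 C in HBSS/10 mM HEPES/0.1% Tween-20 buffer; beta-galactosidase complementation read by luminescence after 1 h at ambient temperature. Dopamine 57 uM final (EC100) as control.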
# D3 ag – activates human D3 dopamine receptor beta-arrestin recruitment; Potency, µM (highest dose often 76.9 µM), for the others: top-dose activation, hits mostly activators; shares compounds with D2 ag-1; AID 720506; DiscoveRx D3 beta-arrestin cells, luminescence, 90 min; hit rate 4% among 2,300;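 also: potency is read from the fitted curve at half-maximal effect; 100% = dopamine control response; nearly all actives have a fitted effect of over 70% in size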
# D2 ag-3 – counter-screen for D3 agonists: human D2 dopamine receptor agonism; shares compounds with D2 ag-1; DiscoveRx PathHunter D2 beta-arrestin, luminescence, 90 min; response scale: percent relative to full dopamine signal; Potency, µM (top dose mostly 76.9 µM), for inactives: at the top dose activation, actives largely listed as activators; hit rate 5.9% among 2,300; AID 720507; also: potency is read from the fitted curve at half-maximal effect; % of control where 0% means no effect; nearly all actives have a fitted effect of over 70% in size
# The depositor's hits bear a star; ? = inconclusive; / = no result shown. Shown are actives, neighbours in structure and some others; about 2.4% of the full set was active somewhere. Unless noted, calls follow the shape of the dose curve; as a rule, active = well fitted activation curve with a large enough effect; inconclusive = small, poorly fitted or top-dose-only effect; inactive = flat fitted curve, though single readings scatter.
SMILES,D2 ag-1,D2 PAM-1,D2 antag,D2 PAM-2,D2 ag-2,D3 ag,D2 ag-3
OCCC1CN(C2CCN(c3ccccc3F)CC2)CCN1Cc1ccccc1 (configuration not stated),2,-16,-1,-23,-4,-30%,-5%
O=C(NCCN1CCN(c2ccccc2)CC1)C1CCN(S(=O)(=O)N2CCOCC2)CC1,84*,6,61*,-24,?,?,?
Cn1cc(CN2CCCC(C(=O)c3cc(F)ccc3F)C2)c2ccccc21 (configuration not stated),0,-11,-5,-16,-6,/,/
C=CCn1c(SC(C)C(=O)c2c(N)n(C)c(=O)n(C)c2=O)nnc1-c1ccoc1C (configuration not stated),32*,6,-7,-8,5,-27%,5%
CC1(C)CC(=O)C(c2ccccc2)(c2ccccc2)C(=O)C1,/,0,/,/,-2,/,/
CC(C)Oc1ccc(CNS(=O)(=O)c2cnc(N)nc2)cc1,/,/,/,1,/,/,/
COc1ccc(N2CCN(S(=O)(=O)c3ccc4c(c3)CCCN4C(C)=O)CC2)cc1,1,/,/,-3,/,/,/
COc1cc(C(C)=O)ccc1OCC(O)CN1CCN(c2ccc(F)cc2)CC1 (configuration not stated),41*,-5,40*,-15,-1,8%,5%
COc1cc(OC)c(NC(=O)C2=C(C)C(=O)OC23CCCCC3)cc1Cl,1,/,/,10,/,/,/
COc1cc(/C=C2/SC(=S)NC2=O)ccc1OS(=O)(=O)c1ccc(C)cc1,5,-17,-3,1,-4,/,/
O=C(Nc1cccc(Cl)c1)c1nc[nH]c1C(=O)NCc1ccccc1,1,-7,-1,2,-4,-5%,-2%
CC(Oc1cc2oc(=O)cc(-c3ccccc3)c2cc1Cl)C(=O)NCC1CCC(C(=O)O)CC1 (configuration not stated),43*,-13,43*,-17,2,4%,1%
CSCCC(NC(=O)c1ccco1)C(=O)Nc1ccc(C)cn1 (configuration not stated),3,1,2,1,1,/,/
O=C(CCN1CCCC1Cc1ccccc1)c1ccc2c(c1)OCCO2 (configuration not stated),82*,-18,109*,-28,7,?,?
Cc1ccc(N(C)C(=O)Cn2cc(S(=O)(=O)N3CCCC3)c(S(=O)(=O)N3CCCC3)c2)cc1,/,/,/,-6,/,/,/
O=[N+]([O-])c1ccc(CN2CCN(c3ccccc3)CC2)o1,-1,3,-16,-8,4,4%,2%
O=C(CN1C(=O)CCc2cc(S(=O)(=O)N3CCOCC3)ccc21)Nc1cccc(C(F)(F)F)c1,2,/,/,-4,/,/,/
CC(=O)c1ccc(S(=O)(=O)NC2CC(=O)N(c3cccc(F)c3)C2)cc1 (configuration not stated),-1,-1,7,6,-1,/,/
O=C(Nc1cccc2c1CCCC2)c1cc(C2CCCCN2C(=O)c2cccs2)on1 (configuration not stated),/,-2,/,/,-2,/,/
CCOc1ccccc1-n1nnnc1SCC(=O)NC(=O)Cc1ccccc1,-1,-20,-12,-14,-6,-3%,-1%
Cn1c2ccc(F)cc2c2ncn(CCN3CCOCC3)c(=O)c21,2,-3,5,-2,-1,/,/
O=C(c1ccco1)N1CCN(Cc2ccc(Br)cc2)CC1,79*,?,80*,-20,58*,?,16µM*
CCOC(=O)Cn1nc(-c2ccccc2)c2ccccc2c1=O,-1,-11,-3,-4,-1,/,/
CCN(C(=O)C1CCCN(c2ncnc3onc(-c4ccc(F)cc4)c23)C1)c1ccccc1 (configuration not stated),-1,/,/,-6,/,/,/
COc1ccc(CCNC(=O)C(=O)NCC(c2ccco2)S(=O)(=O)c2ccccc2)cc1 (configuration not stated),-2,/,/,2,/,/,/
SMILES,D2 ag-1,D2 PAM-1,D2 antag,D2 PAM-2,D2 ag-2,D3 ag,D2 ag-3
Cc1ccc(C(C)C)c(OCc2n[nH]c(=S)o2)c1,0,-7,-6,14,2,/,/
O=C(NCCN1CCN(c2ccccc2)CC1)C1CCN(S(=O)(=O)c2cccc3nsnc23)CC1,28,-1,55*,/,?,?,22%
COc1ccc2oc(C(=O)Nc3cccc(S(=O)(=O)N4CCOCC4)c3)c(C)c2c1,0,5,-4,-3,1,3%,-2%
CCOc1ccccc1NC(=O)CSc1nc2c(c(=O)n(C)c(=O)n2C)n1C,0,-1,5,1,-2,/,/
COc1ccc(/C=N/NC(=O)CNC(=O)/C=C/c2ccccc2OC)cc1,0,-9,-6,-30,-4,/,/
Cc1nc(SCc2cccc(F)c2)[nH]c(=O)c1C#N,/,3,/,/,-2,-3%,-3%
COc1ccc(CN([C@H](C)CO)S(=O)(=O)N(Cc2ccccc2)[C@H](CO)C(C)C)cc1,0,-4,5,12,-1,-5%,-6%
COc1cc(Cl)c(NC(=O)c2cc(CN3CCCC3)on2)c(OC)c1,0,/,/,9,/,/,/
Cc1nc2c(-c3ccc(Cl)cc3)c(C)[nH]n2c(=O)c1Cc1ccccc1,0,-16,15,-40,2,/,/
NNC(=O)CCn1nnc2ccccc21,/,-25,/,-4,4,-7%,-3%
CN(C)c1ncc(CN2CCC(CO)(CCCc3ccccc3)CC2)s1,68*,-7,62*,-20,12,0%,?
CCN(CC)S(=O)(=O)c1ccc(C(=O)N2CCN(CCN3C(=O)c4cccc5cccc(c45)C3=O)CC2)cc1,1,/,1,6,/,/,/
Cc1cc(NC(=O)CCNS(=O)(=O)c2ccc3c(c2)CCCC(=O)N3)ccc1Br,0,/,/,1,/,/,/
COc1cccc(CNC(=O)Cn2nc(N3CCN(c4ccccc4OC)CC3)ccc2=O)c1,0,/,/,0,/,/,/
CCOC(=O)N1CCc2[nH]c3ccc(C)cc3c2C1,29,-13,-16,21,3,-8%,0%
COc1ccc(NC(=O)CCC(=O)N2CCOCC2)c([N+](=O)[O-])c1,1,-17,-1,10,-14,/,/
CCN1CCN(c2nc(Nc3ccccc3F)nc(N)c2[N+](=O)[O-])CC1,0,-31,78*,-21,-1,/,/
Cc1sc2nc(CSCC(=O)Nc3ccc(Cl)cc3F)[nH]c(=O)c2c1C,0,14,2,1,-5,-4%,-6%
